Compound activity: PubChem BioAssay, National Center for Advancing Translational Sciences (NCATS)
Most compounds without a hit are left out; they make up all but 8.1% or so of the library.
Sfp inh = inhibitors of Bacillus subtilis Sfp phosphopantetheinyl transferase | Q9F4F7 | Biochemical Sfp PPTase activity, qHTS | Potency, µM, for the others: largest response in the series, negative = inhibition, most hits filed as inhibitors | actives 3.5% (n = 310,000) | AID 1490;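 also: the enzyme is Sfp with the accession as filed and its product quenches rhodamine fluorescence; 0% = enzyme reaction without inhibitor and -100% = no enzyme wells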
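Buffer: 50 mM Hepes-Na pH 7.6, 10 mM MgCl2, 0.01% Nonidet P-40, 0.01% BSA. Enzyme 15 nM, pre-exposed to compound 15 min; substrates then added and fluorescence change tracked over 30 min.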
RORg inh = inhibitors of mouse ROR gamma transcriptional activity; P51450; Drosophila S2 Gal4-RORgamma UAS-luciferase reporter, 20 h; Potency, µM (series often up to 53.6 µM), for inactives: at the top dose activity change, negative = inhibition, actives largely listed as inhibitors; actives 5.4% (n = 310,000); also: % is scaled to controls: 0 for no effect and ±100 for the full control effect; nearly all actives have a fitted effect of over 60% in size
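Luciferase reporter read in Schneider cells carrying Gal4-RORγ (mouse) and UAS-Photinus luciferase; cells given compound 1 h before 700 uM copper sulfate induction, then incubated 20 h at ambient temperature.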
Gal4-VP16 FLuc = Gal4-VP16 reporter inhibition counter-screen; Potency, µM (top dose mostly 53.6 µM), without a hit: at the highest dose activity, negative = inhibition, most hits filed as inhibitors; Drosophila S2 Gal4-VP16 UAS-luciferase, luminescence, 20 h; actives 3.5% (n = 310,000);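 also: Gal4-VP16 expression switched on by copper sulfate through the metallothionein promoter; % is scaled to controls: 0 for no effect and ±100 for the full control effect; nearly all actives have a fitted effect of over 50% in size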
ClpP mod = qHTS Assay for Activators of ClpP; actives 1.9% (n = 340,000); ATP-dependent Clp protease proteolytic subunit (Bacillus subtilis (strain 168)), P80244; Potency, µM (highest dose often 57.5 µM), for the others: at the highest dose activity change, negative = active; purified B. subtilis ClpP, FRET peptide cleavage, 20 min; AID 651965, 2013; active = well fitted falling curve with a large enough effect; inconclusive = small, poorly fitted or top-dose-only effect; inactive = no such curve, though single readings can be large or run the other way; also: the source files actives as falling curves though it sought activators and does not explain the sign; nearly all actives have a fitted effect of over 65% in size
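Buffer: 100 mM Tris/HCl pH8, 100 mM KCl, 0.05% low protease BSA, 2.5% glycerol, 0.01% Tween-20. ClpP 10 microg/mL final; 20 min RT; delta FRET normalized to ADEP and DMSO controls.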
PINK1 expr mod = changes PINK1 expression; actives 0.2% (n = 410,000); AID 624263; Potency, µM (series often up to 76.6 µM), without a hit: at the highest dose activation (PINK1 increase), hits mostly activators; PINK1 immunofluorescence, high-content cytometry, 24 h; active = well fitted activation curve with a large enough effect; inconclusive = small, poorly fitted or top-dose-only effect; cell line not stated here; also: % of control where 0% means no effect; nearly all actives have a fitted effect of over 65% in size
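PINK1 protein, normally rapidly degraded, was detected by immunofluorescence after 24 hour compound treatment of a stable cell line. Titration data (5 concentrations) came from laser-scanning cytometry, with CCCP-treated wells as controls.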
Epigenetic derep = epigenetic control regulation, reporter derepression | actives 0.2% (n = 280,000) | Potency, µM (titrated, usually from 53.9 µM), for inactives: at the top dose GFP activation, actives largely listed as activators | murine LDR cells, GFP reporter derepression, 30 h; also: % of control where 0% means no effect; nearly all actives have a fitted effect of over 60% in size
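Derepression of a silenced CMV-GFP reporter in murine LDR cells is scored by enumerating GFP-positive cells with a laser-scanning microplate cytometer after 30 hours of treatment at 37 C.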
An asterisk follows results filed as active; ? = inconclusive; . = no result given; [ ] = another dose, or the depositor's remark. Unless noted, calls follow the shape of the dose curve; as a rule, active = well fitted curve in the direction sought with a large enough effect; inconclusive = small, poorly fitted or top-dose-only effect, or another doubt; inactive = no such curve, though single readings can be large; an effect the other way counts as inactive or inconclusive. Potency is read from the fitted curve at half-maximal effect.

SMILES	Sfp inh	RORg inh	Gal4-VP16 FLuc	ClpP mod	PINK1 expr mod	Epigenetic derep
CCOc1ccc2nc(NC(=O)c3cnc(C)cn3)sc2c1	-25%	1.8µM*	5.6µM*	-2%	1%	0%
O=C(COc1ccccc1)Nc1nc2ccccc2[nH]1	21%	?	.	0%	-4%	1%
CC(=O)N(C)c1ccc(N=Nc2c(C)[nH]n(-c3ccccc3)c2=O)cc1	-20%	20µM*	?	0%	3%	.
CC1(C)Cc2c(C#N)c(NCCN3CCOCC3)nc(-c3ccccc3)c2CO1	2%	14%	-3%	.	1%	0%
Cc1ccc(/C=N/NC(=O)NC23CC4CC(CC(C4)C2)C3)o1	89µM*	31%	3%	0%	8%	0%
C/C=C\C[C@H](C)[C@H](O)[C@H]1C(=O)N[C@@H](CC)C(=O)N(C)CC(=O)N(C)[C@@H](CC(C)C)C(=O)N[C@@H](C(C)C)C(=O)N(C)[C@@H](CC(C)C)C(=O)N[C@@H](C)C(=O)N[C@@H](C)C(=O)N(C)[C@@H](CC(C)C)C(=O)N(C)[C@@H](CC(C)C)C(=O)N(C)[C@@H](C(C)C)C(=O)N1C	21%	5%[16.9 µM]	-8%[17 µM]	.	.	0%[16.9 µM]
Cc1ccc2[nH]c(=O)c(C(c3nnnn3C3CCCC3)N(Cc3cccnc3)Cc3ccco3)cc2c1 (stereo unspecified)	-12%	?	-1%	-7%	3%	0%
CCCc1cc(-c2[nH]ncc2-c2ccc3c(c2)OCCCO3)c(O)cc1OC	-2%	3.5µM*	?	.	.	1%
Cc1cnc(CN2CCCC(C(=O)c3ccc4c5c(cccc35)CC4)C2)[nH]1 (stereo unspecified)	-4%	11µM*	-26%	.	2%	-5%
CCCCCCCCCCCCC/C=C/[C@@H](O)[C@H](CO)NC(=O)CCCCC	-12%	4%	-10%	.	.	.
Oc1ccc(/C=N/n2c(COc3ccccc3)n[nH]c2=S)c(O)c1	56µM*	-33%	-2%	-2%	-1%	.
COCCCNC(=O)c1c(NC(=O)Cc2coc3cc(C)cc(C)c23)sc2c1CCCC2	.	.	.	?	0%	-2%
CCOC(=O)C(CSCC(=O)c1ccc(Cl)cc1Cl)NC(=O)OC(C)(C)C (stereo unspecified)	-13%	?	?	-2%	0%	15%
O=C(c1coc(=O)c(Br)c1)N1CCC(C(O)(c2ccccc2)c2ccccc2)CC1	-17%	26%	21%	?	-1%	?
Cc1cc(N2CCCC2)ccc1/C=C1/C(=O)N(C)C(=S)N1C	-10%	-3%	-27%	.	17%	?
Cc1nn(S(=O)(=O)c2ccc(F)cc2)c(C)c1S(=O)(=O)N1CCCCCC1	.	.	.	-1%	2%	-1%
O=[N+]([O-])c1cccc(NC(=S)NCc2ccncc2)c1	13µM*	11%	-12%	.	4%	0%
O=C(Nc1nnc(-c2ccco2)s1)C1CCCCC1	50µM*	?	2%	-9%	-2%	-1%
Cc1ccc(C)c(N2CCN(C(=O)c3cc4c(=O)n(Cc5cccs5)ccc4nc3C)CC2)c1	.	.	.	?	-1%	-1%
CN(C)CCNC(C(=O)Nc1cccc(C(F)(F)F)c1)c1ccccc1 (stereo unspecified)	16µM*	-13%	8%	1%	-1%	-2%
C=C(C)C1CC=C(C)C(OC(C)=O)C1 (stereo unspecified)	.	15%	-11%	.	.	.
Cc1cccc(N=C2NC(=O)S/C2=C\c2ccco2)c1	56µM*	30%	0%	.	-2%	-1%
O=[N+]([O-])c1ccc(N2CCN(C(=S)Nc3ccc(F)cc3F)CC2)cc1	8%	13µM*	?	.	-1%	2%
S=C(NCCc1ccccn1)Nc1ccccc1Cl	?	6.3µM*	13µM*	-3%	0%	5%
CCCSc1nnc(N2C(=O)C(O)=C(C(=O)c3ccco3)C2c2ccccc2F)s1 (stereo unspecified)	40µM*	0%	3%	-8%	2%	.
SMILES	Sfp inh	RORg inh	Gal4-VP16 FLuc	ClpP mod	PINK1 expr mod	Epigenetic derep
O=C(/C=C/c1ccccc1)Nc1ncn[nH]1	-7%	14µM*	?	-1%	10%[38.3 µM]	4%
CCOc1cnn(-c2cc(Oc3ccc(C)cc3)ncn2)c(=O)c1Cl	0%	4%	4%	2%	2%	-1%
Cc1cc(C(F)(F)F)nc(SCc2ccc(C(=O)O)o2)n1	35µM*	?	6%	7%	-1%	0%
Cc1[nH]c(=O)c(C#N)c(C)c1[N+](=O)[O-]	17%	32%	-1%	0%	0%	-1%
N#CC1(NC(=O)COc2ccc3ccc(=O)oc3c2)CCCCC1	.	.	.	35µM*	11%	.
NC(=O)COc1ccc(/C=N\NC(=O)c2ccc(-c3ccccc3)cc2)cc1	-7%	-3%	0%	10µM*	0%	.
CC1=NN(c2nc(-c3ccc(C)cc3)cs2)C(=O)C1N=Nc1ccc2ccccc2c1 (stereo unspecified)	11%	-29%	5%[0.365 µM]	2%	-1%	-3%
CC(C)CCOc1ccc(/C=N/N2C(=O)CSC2=S)cc1	6%	4.5µM*	?	.	7%	.
CCCCN1CC[C@H]2C=CC[C@@H](C(=O)NC3CCCCC3)[C@H]2C1=O	.	.	.	3%	.	.
O=C(NNc1cccc(Cl)n1)Nc1ccccc1	-13%	10%	1%	0%	-1%	-2%
O=C(NC(=S)N1CCN(Cc2ccccc2)CC1)c1ccco1	-7%	0.89µM*	3.5µM*	.	-1%	0%
COc1cc(Cl)c(C)cc1NC(=O)c1nn(-c2ccc(C)cc2)c(=O)n(C)c1=O	.	.	.	0%	1%	0%
Cc1ccc(NC(=O)NC(=O)N(C(C)C)S(C)(=O)=O)nc1	-22%	26%[10 µM]	-6%	35µM*	0%	1%
CCOc1ccc(C(c2c(O)cc(C)n(Cc3ccco3)c2=O)N2CCCCC2)cc1 (stereo unspecified)	.	.	.	-4%	0%	1%
NCCc1cnc(-c2cccc(C(F)(F)F)c2)[nH]1	4%	2%	5%	.	.	.
COc1cccc(C(=O)NCC2Cc3cccc(-c4ncccn4)c3O2)c1OC (stereo unspecified)	.	.	.	.	1%	.
O=C(Nc1cccc(-c2cn3cccnc3n2)c1)c1ccc2c(c1)OCO2	6%	27%	-1%	28µM*	-1%[38.3 µM]	0%
Cc1cc(C)c2c(CC(=O)Nc3nnc(CC(C)C)s3)coc2c1	.	.	.	-1%	-1%	-2%
COc1ccc(CC(=O)Nc2cc3oc4ccccc4c3cc2OC)cc1	-14%	33%	-19%	-20%	2%	-2%
COC1=CC(=O)C=C(OC)C1=O	-80%	2.8µM*	4.5µM*	0%	0%	0%
O=c1c2c(nc3cc(-c4ccccc4Cl)[nH]n13)CCS2	22µM*	?	?	.	5%	-1%
O=C(Oc1coc(CSc2nnc(NC(=O)C3CC3)s2)cc1=O)c1ccccc1	-3%	1%	-2%	0%	1%	2%
CC(=O)OCC(NC(=O)C(Cc1ccccc1)NC(=O)OC(C)(C)C)C1OC(n2cc(F)c(=O)[nH]c2=O)C(OC(C)=O)C1OC(C)=O (stereo unspecified)	13%	-24%	-1%	.	.	.
CC1=CC(C)(C)n2c(O)c(N=NC(N)=S)c3c(C)c(C)cc1c32	6%	6%	6%	2%	0%	-1%
